# Reference: PubChem BioAssay (EPA / NIEHS)
# Records with an inconclusive call do not appear. The source made the active and inactive calls. The calls were made as follows: active = hit-call score of the fitted dose curve at least 0.9, where 1 is the maximum; inconclusive = response in the unintended direction; inactive = score below 0.9.
# Target: human Norepinephrine Transporter (NET), SLC6A2 (gene 6530) (UniProt P23975)
# Experiment: NVS_TR_hNET: NovaScreen (NVS) Transporter Assay for human Norepinephrine Transporter (NET) (AID 2283377);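 also: cell-free membrane protein extracted from CHO cells expressing human NET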
# Protocol: NVS_TR_hNET is a biochemical, single-readout assay that uses extracted gene-proteins from CHO in a cell-free assay. Measurements were taken 1 hour after chemical dosing in a 96-well plate.NVS_TR_hNET is one of one assay component(s) measured or calculated from the NVS_TR_hNET assay. It is designed to make measurements of radioligand binding, a form of binding reporter, as detected with scintillation counting signals by Filter-based radiodetection technology.Data from the assay component NVS_TR_hNET was analyzed into 1 assay endpoint. This assay endpoint, NVS_TR_hNET, was analyzed in the positive analysis fitting direction relative to DMSO as the negative control and baseline of activity. Using a type of binding reporter, loss-of-signal activity can be used to understand changes in the binding as they relate to the gene SLC6A2. Furthermore, this assay endpoint can be referred to as a primary readout, because the performed assay has only produced 1 assay endpoint. To generalize the intended target to other relatable targets, this assay endpoint is annotated to the transporter intended target family, where the subfamily is neurotransmitter transporter.
# Binding assays used specific radioligands (tritiated, iodinated) with non-radioactive competitive displacement ligands in agonist or antagonist protocols (as indicated) and various reference compounds and inhibitors to titrate specific binding to receptors and transporters. Most enzyme assays (CYPs, kinases, phosphatases, proteases, HDACs) used recombinant protein and specific substrates (fluorescence mostly, some colorimetric and radioactive) and inhibitors, followed by a biochemical separation of substrate and product. All assays for the biochemical HTS were initially run in duplicate at a single concentration (10 uM for CYP450 assays and 25 uM for all others). […] Each assay was run with positive and negative controls, and concurrent controls on every plate. The follow-up (secondary) screen tested active chemical-pairs in concentration series, as well as a few additional assays not tested in the primary screen, some selected negative inactives, and several cases re-run in the concentration series for confirmatory purposes.
# human Norepinephrine Transporter (NET), SLC6A2 (gene 6530), sequence (P23975 whole entry, looked up): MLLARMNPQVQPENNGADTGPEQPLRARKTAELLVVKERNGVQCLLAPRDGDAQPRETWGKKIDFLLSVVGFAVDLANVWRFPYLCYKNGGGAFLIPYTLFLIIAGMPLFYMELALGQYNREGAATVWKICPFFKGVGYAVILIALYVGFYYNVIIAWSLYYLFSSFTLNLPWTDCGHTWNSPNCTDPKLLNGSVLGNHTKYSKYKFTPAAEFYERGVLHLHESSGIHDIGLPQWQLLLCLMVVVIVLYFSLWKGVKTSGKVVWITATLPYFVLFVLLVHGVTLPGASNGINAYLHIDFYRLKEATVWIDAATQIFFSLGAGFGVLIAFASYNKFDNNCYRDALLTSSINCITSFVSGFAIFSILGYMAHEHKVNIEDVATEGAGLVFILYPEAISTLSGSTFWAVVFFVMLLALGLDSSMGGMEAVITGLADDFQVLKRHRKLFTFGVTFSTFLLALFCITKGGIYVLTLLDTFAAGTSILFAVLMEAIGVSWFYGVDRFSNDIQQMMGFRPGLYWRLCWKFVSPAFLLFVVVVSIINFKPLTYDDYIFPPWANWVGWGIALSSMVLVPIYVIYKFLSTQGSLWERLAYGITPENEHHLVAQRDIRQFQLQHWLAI
row,SMILES,outcome
1,O=C1OC2(c3ccc(O)cc3Oc3cc(O)ccc32)c2ccccc21,inactive
2,Cc1cc(O)c(C)c(C)c1O,inactive
3,C=C(C)C(N)=O,inactive

# Target: mouse Estrogen Receptor alpha (Era), Esr1 (gene 13982) (UniProt P19785)
# Sequence (P19785 whole entry, looked up): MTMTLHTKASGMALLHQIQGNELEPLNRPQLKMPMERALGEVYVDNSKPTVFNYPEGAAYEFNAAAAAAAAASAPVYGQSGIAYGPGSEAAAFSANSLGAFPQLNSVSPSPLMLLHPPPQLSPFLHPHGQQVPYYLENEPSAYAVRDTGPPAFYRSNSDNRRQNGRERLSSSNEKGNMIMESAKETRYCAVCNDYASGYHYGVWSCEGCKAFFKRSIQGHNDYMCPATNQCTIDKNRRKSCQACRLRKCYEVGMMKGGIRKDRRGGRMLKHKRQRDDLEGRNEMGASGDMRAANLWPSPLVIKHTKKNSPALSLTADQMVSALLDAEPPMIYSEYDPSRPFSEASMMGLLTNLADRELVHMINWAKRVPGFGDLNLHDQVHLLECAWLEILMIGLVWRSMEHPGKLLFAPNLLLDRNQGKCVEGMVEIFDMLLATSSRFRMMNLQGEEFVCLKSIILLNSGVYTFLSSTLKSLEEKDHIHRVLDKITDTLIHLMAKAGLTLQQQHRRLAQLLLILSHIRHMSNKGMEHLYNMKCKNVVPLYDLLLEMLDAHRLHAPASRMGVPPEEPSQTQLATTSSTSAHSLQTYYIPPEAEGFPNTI
# Experiment: NVS_NR_mERa: NovaScreen (NVS) Nuclear Receptor Binding Assay for mouse Estrogen Receptor alpha (Era) (AID 2283378);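 also: hit means loss of bound radioligand signal relative to DMSO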
# Procedure, shortened: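 Test chemicals competed against a specific radioligand for binding to cell-free mouse Era. Duplicate wells at 25 uM were read 18 hours later by filter-based radiodetection, with loss of signal against DMSO scored as activity.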
SMILES,AC50,outcome
CCCCCCCCCOS(=O)(=O)O,12.7 µM (active),–
CCNC(=S)NCC,–,inactive
COc1ccccc1O,–,inactive
O=C1OC2(c3ccc(O)cc3Oc3cc(O)ccc32)c2ccccc21,25 µM (active),–
CC12CCC(C1)C(C)(C)C2O (stereo not given),–,inactive
CCCCCCCCCCCCOCCOS(=O)(=O)O,29.4 µM (active),–
CC(O)CN (stereo not given),6.65 µM (active),–
CCOCC(C)O (stereo not given),35 µM (active),–
FC(F)(F)c1ccc(Cl)c(Cl)c1,–,inactive
CCC(C)(C)c1cc(O)c(C(C)(C)CC)cc1O,–,inactive
CCCCCCCCOC(=O)c1ccc(O)cc1,1.72 µM (active),–
CCCCCC(=O)O[C@]1(C(C)=O)CC[C@H]2[C@@H]3CCC4=CC(=O)CC[C@]4(C)[C@H]3CC[C@@]21C,–,inactive
CC(=O)C1C(=O)C=C(C)OC1=O (stereo not given),–,inactive
CCCCCCC(C)O (stereo not given),–,inactive
CCC(C)(C)C1CCC(=O)CC1,–,inactive
CC/C=C\CCOC(C)OCC (stereo not given),–,inactive
O=S1(=O)CC(Cl)(Cl)C(Cl)(Cl)C1,–,inactive
COC(=O)C(C)Oc1ccc(Oc2ncc(C(F)(F)F)cc2Cl)cc1 (stereo not given),0.164 µM (active),–
CCc1cccc(O)c1,–,inactive
CN(C)CCC=C1c2ccccc2CCc2ccccc21,–,inactive
Cc1cccc(O)c1,–,inactive
CC(=O)CC(=O)N(C)C,–,inactive

# Target: Agonist Androgen Response Element (ARE), AR (gene 367) (UniProt P10275)
# Sequence (P10275 whole entry, looked up): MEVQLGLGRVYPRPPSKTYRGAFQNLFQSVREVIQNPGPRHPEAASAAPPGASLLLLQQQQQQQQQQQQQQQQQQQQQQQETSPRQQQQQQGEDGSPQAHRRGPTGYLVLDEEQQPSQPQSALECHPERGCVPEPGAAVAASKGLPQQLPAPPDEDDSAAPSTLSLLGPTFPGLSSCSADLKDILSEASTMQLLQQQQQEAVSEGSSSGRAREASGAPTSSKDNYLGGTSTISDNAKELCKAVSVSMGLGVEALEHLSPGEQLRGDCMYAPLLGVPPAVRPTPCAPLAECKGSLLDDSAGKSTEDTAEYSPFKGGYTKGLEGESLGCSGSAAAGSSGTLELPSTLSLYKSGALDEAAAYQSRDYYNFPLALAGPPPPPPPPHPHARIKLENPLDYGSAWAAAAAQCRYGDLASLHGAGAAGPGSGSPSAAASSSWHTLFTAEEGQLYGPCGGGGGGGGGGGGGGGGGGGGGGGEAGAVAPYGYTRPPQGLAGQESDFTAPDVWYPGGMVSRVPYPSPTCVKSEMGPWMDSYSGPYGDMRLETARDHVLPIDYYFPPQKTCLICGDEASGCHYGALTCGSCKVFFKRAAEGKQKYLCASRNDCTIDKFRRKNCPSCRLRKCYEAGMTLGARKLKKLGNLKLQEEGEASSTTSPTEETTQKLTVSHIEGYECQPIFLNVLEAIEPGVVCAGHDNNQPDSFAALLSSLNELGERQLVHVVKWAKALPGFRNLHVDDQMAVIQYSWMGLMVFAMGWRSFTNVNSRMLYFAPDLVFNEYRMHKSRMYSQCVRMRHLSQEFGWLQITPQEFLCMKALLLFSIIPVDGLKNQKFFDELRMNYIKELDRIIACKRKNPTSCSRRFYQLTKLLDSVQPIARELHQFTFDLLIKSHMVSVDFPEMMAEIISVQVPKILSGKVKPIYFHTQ
# Experiment: OT_AR_ARELUC_AG_1440: Odyssey Thera (OT) 24-hour CHO-K1 Luciferase Assay for Agonist Androgen Response Element (ARE) (AID 2283379)
# Procedure, shortened: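 Readout: luciferase bioluminescence from CHO-K1 ARE-luc cells, measured 24 h post-dosing; agonism = increased mean luminescence vs DMSO controls, fitted in positive direction.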
SMILES,outcome,AC50
FC(F)(F)c1ccc(Cl)c(Cl)c1,inactive,–
OC[C@H]1O[C@@H](O[C@H]2[C@H](O)[C@@H](O)[C@H](O)O[C@@H]2CO)[C@H](O)[C@@H](O)[C@H]1O,inactive,–
CCCCCCCCCCOC(=O)c1ccccc1C(=O)OCCCCCCCC,inactive,–
CCC(C)(C)C1CCC(=O)CC1,inactive,–
CC(C)(CO)CO,inactive,–
CC(CCO)CC(C)(C)C (stereo not given),inactive,–
COC(=O)c1cccc(C(=O)OC)c1,–,1.63 µM (active)
CCO[Si](CC)(OCC)OCC,inactive,–
CC1COC(=O)O1 (stereo not given),inactive,–
CC(C)(C)c1cccc(O)c1,inactive,–
